Assay outcomes as filed in PubChem.
SW480 rereplic = inducers of DNA re-replication in SW480 colon cancer cells | SW480 DNA re-replication, Hoechst DNA content imaging, 48 h | Potency, µM (titrated, usually from 46.1 µM), actives largely listed as activators | 340,000 compounds, 1.8% hits; also: nearly all actives have a fitted effect of over 55% in size
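Cells (250 per well) received 23 nL compound or DMSO by pin tool and were kept 48 hr at 37 C, 5% CO2. Nuclei were then stained with Hoechst for 40 min and scanned for DNA content.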
KB-V1 MDR tox = KB-V1 MDR subline cytotoxicity | Potency, µM (highest dose often 46.1 µM), usual class: cytotoxic | 400,000 compounds, 3.4% hits | KB-V1 MDR cells viability, CellTiter-Glo, 72 h; also: nearly all actives have a fitted effect of over 60% in size
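qHTS viability screen in drug-selected KB-V1 MDR cells: 72 h compound treatment at 37 degrees C, ATP luminescence end point.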
PTAP TSG101 blk = blocks PTAP/TSG101 interaction to inhibit HIV-1 budding; Fluorescence polarization, FITC-PTAP peptide / Tsg101 binding; Potency, µM (top dose mostly 115 µM), actives largely listed as inhibitors; 340,000 tested, under 10 active; AID 493005; active = well fitted inhibition curve with a large enough effect in the main read-out, with a control signal flat, not every such curve was filed as active; inconclusive = small, poorly fitted or top-dose-only effect, or effect the other way, or a change in a side signal; inactive = no such curve, though single readings can be large or run the other way
Target sequence (Q99816 whole entry, looked up): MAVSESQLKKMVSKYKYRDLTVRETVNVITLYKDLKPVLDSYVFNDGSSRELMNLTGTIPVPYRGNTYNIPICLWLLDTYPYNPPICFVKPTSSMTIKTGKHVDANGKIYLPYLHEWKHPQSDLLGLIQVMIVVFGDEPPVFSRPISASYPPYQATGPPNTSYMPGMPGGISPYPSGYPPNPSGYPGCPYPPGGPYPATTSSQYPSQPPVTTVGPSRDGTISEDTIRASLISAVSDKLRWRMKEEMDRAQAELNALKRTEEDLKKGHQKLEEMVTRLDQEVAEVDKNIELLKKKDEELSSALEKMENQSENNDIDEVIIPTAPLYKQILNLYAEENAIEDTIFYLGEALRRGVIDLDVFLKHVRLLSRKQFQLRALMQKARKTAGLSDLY
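Compounds were pin-transferred onto Tsg101 binding domain (10 uM final) in HEPES pH 7.5 buffer, then FITC-PTAP peptide was added at 50 nM final. After 20 min at RT, polarization reported peptide displacement across a qHTS concentration series.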
MCF10A rerep = inducers of DNA re-replication in MCF 10A breast cells | MCF 10A DNA re-replication, Hoechst nuclear intensity, 48 h | Potency, µM (top dose mostly 46.1 µM), hits mostly activators | 350,000 compounds, 2.9% hits | AID 624296; also: nearly all actives have a fitted effect of over 50% in size
KB-3-1 cytotox = kills parental KB-3-1 adenocarcinoma cells | KB-3-1 viability, CellTiter-Glo ATP luminescence, 72 h | Potency, µM (series often up to 46.1 µM), actives largely listed as cytotoxic | 400,000 compounds, 1.4% hits; also: nearly all actives have a fitted effect of over 60% in size
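KB-3-1 cells, DMEM (no phenol red) + 10% FBS; compound by pin transfer, 72 h, 37 °C. Readout: CellTiter-Glo luminescence after 10 min. Data normalized, curve-fitted.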
PINK1 modulator = PINK1 expression modulation; PINK1 immunofluorescence, high-content cytometry, 24 h; Potency, µM (top dose mostly 76.6 µM), most hits filed as activators; 410,000 compounds, 0.2% hits; AID 624263; active = well fitted activation curve with a large enough effect; inconclusive = small, poorly fitted or top-dose-only effect; cell line not stated here; also: nearly all actives have a fitted effect of over 65% in size
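PINK1 protein level read as immunofluorescence by microplate cytometer in a fixed, stained stable cell line after 24 h exposure to five compound concentrations, with CCCP as control.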
Hits are given with their value; - = inactive; ? = inconclusive; . = no result shown. A selection: hits, their analogues and other compounds. The true share with any hit is near 6.8%. Unless noted, calls follow the shape of the dose curve; as a rule, active = well fitted curve in the direction sought with a large enough effect; inconclusive = small, poorly fitted or top-dose-only effect, or another doubt; inactive = no such curve, though single readings can be large; an effect the other way counts as inactive or inconclusive.

SMILES	SW480 rereplic	KB-V1 MDR tox	PTAP TSG101 blk	MCF10A rerep	KB-3-1 cytotox	PINK1 modulator
CCSc1nnc(-c2sc3nnc(-c4ccccc4)c(-c4ccccc4)c3c2N)o1	?	-	?	3.3µM	-	-
Nc1cc(=O)nc(SCC(=O)Nc2ccc(F)cc2)n1-c1cccc(Cl)c1	.	-	.	.	-	-
CC1=CC(C)(C)n2c(O)c(N=N)c3c(C)ccc1c32	-	-	-	?	-	-
CCC(C(=O)Nc1ccc2c(c1)OCCO2)n1nnc2ccccc2c1=O (stereo not drawn)	-	-	-	-	-	-
CCC(=O)Oc1oc(-c2ccccc2)nc1C=Nc1ccc(C)cc1	-	-	-	-	-	-
C=CC[C@@H](CC(=O)N(CCO)Cc1ccccc1)C(=O)NC[C@H](OC(=O)[C@@H](CC=C)Cc1ccc(F)cc1)c1ccccc1	-	16.4µM	-	?	?	-
Cc1ccc(Cn2c(C(=O)O)c(CNC3CCCC3)c3ccc(C)cc32)cc1	.	?	.	.	-	-
Cc1ccc(NC(=O)Cn2c(=O)n(Cc3ccccc3)c(=O)c3c2c2cc(C)ccc2n3C)cc1	.	.	.	.	.	-
CC(C)OCCCn1c(=O)c2ccccc2n2c(-c3ccccc3)nnc12	.	?	.	.	-	-
CCN(CC)c1ccc(NC2CC(=O)N(CCc3ccc(OC)cc3)C2=O)cc1 (stereo not drawn)	?	-	-	-	-	2.2µM
CC(=O)OCC1=C[C@@H]2OC(=O)C3=CO[C@@H](O[C@@H]4O[C@H](CO)[C@@H](O)[C@H](O)[C@H]4O)[C@H]1[C@@H]32	-	-	-	-	-	-
C=CC(=O)Nc1ccc(Nc2nc(NC3CCC(N(C)C)CC3)nc3c2ncn3C(C)C)cc1 (stereo not drawn)	-	-	-	?	1µM	-
CCOc1ccc(-n2c(=O)c3c(C)c(C)sc3n(CC(=O)c3ccccc3)c2=O)cc1	.	-	.	.	-	-
CN(C(=O)c1ccc(OC2CCN(S(=O)(=O)N(C)C)CC2)cc1)C1CCCCC1	-	-	-	-	-	-
Cc1nn2c(N3CCOCC3)cc(C(C)(C)C)nc2c1-c1ccccc1	?	-	-	-	-	-
Cc1cccc(NS(=O)(=O)c2ccc3c(c2)CC(C)N3C(=O)C2CCC2)c1C (stereo not drawn)	.	?	.	.	23.1µM	-
N#CC1=C(N)Oc2cc(N)ccc2C1C1CCCCC1 (stereo not drawn)	18µM	?	-	8.2µM	5.8µM	-
CNc1oc(-c2ccc(OCc3ccccc3)cc2)nc1C#N	?	23µM	-	-	-	?
CCOC(=O)C1(CCCc2ccccc2)CCN(Cc2cn(CC)nc2C)CC1	?	-	-	?	21µM	-
COc1ccc(CNc2nc3ccccc3n2CCN2CCCCC2)c(OC)c1	-	18µM	-	-	-	?
COc1ccc(NS(=O)(=O)c2ccc(NC(=S)NC(=O)C(C)C)cc2)cc1	-	-	-	-	-	-
O=C(c1cc2cc(Cl)ccc2oc1=O)N1CCCCCCC1	-	-	-	-	-	-
CN(Cc1cc(Cl)cc(Cl)c1O)Cc1c(O)ccc2ccccc12	?	-	-	23µM	-	-
CCN(CCN(C)Cl)/[N+]([O-])=N/Oc1ccc([N+](=O)[O-])cc1[N+](=O)[O-]	.	.	.	.	.	-
CCOC(=O)c1c(CC(C)C)csc1/N=C/C1C(=O)CCCC1=O	16µM	-	-	?	-	?
SMILES	SW480 rereplic	KB-V1 MDR tox	PTAP TSG101 blk	MCF10A rerep	KB-3-1 cytotox	PINK1 modulator
O=C(Cc1ccc2c(c1)OCO2)N1CCOc2ccc(CN3CCOCC3)cc2C1	.	.	.	.	.	-
COc1ccc(NC(=O)COc2ccc(/C=C/c3cc[n+](C)cc3)cc2OC)cc1	8.2µM	-	-	?	?	-
COc1ccc(NC(=O)C(=O)c2cn(CC(=O)N3CCCC3)c3ccccc23)cc1	0.46µM	?	-	?	?	-
Cc1ccc(CSc2nc3ccccc3cc2C=O)cc1	2.59µM	?	-	20.6µM	8.2µM	-
CCn1nc(-c2ccccc2)c(-c2ccccc2)c(C(=O)Nc2ccccc2C(N)=O)c1=O	.	.	.	.	.	-
CO/N=C/c1ccc(N2CCOCC2)c([N+](=O)[O-])c1	-	-	-	-	-	-
COc1ccc(C(=O)Nc2cccc(C)c2)cc1S(=O)(=O)N1CCOCC1	?	-	-	18µM	-	.
COc1cc(NC(=O)CCn2c(-c3ccccc3)cc(C(C)=O)c2C)cc(OC)c1	.	-	.	.	-	-
Nc1nc(-c2ccccc2)nc2sc3c(c12)CCCC3	?	23.1µM	-	?	-	-
C=CCn1c(SCC(=O)Nc2ccccc2OC)nnc1-c1ccccn1	18µM	?	-	?	?	-
Cc1ccccc1-n1nnnc1-c1ccccc1	-	-	-	-	-	-
COc1ccc(NC(=O)c2sc3nc(C)cc(C)c3c2N)c(OC)c1	15µM	-	-	?	-	-
c1ccc(C(Nc2cccnc2)c2ccccc2)cc1	-	20.6µM	-	-	-	-
COc1cccc(-c2nc(NC(C)(C)C)c3ccccc3n2)c1O	-	23µM	-	?	?	?
CCOc1ccc(Br)cc1S(=O)(=O)Nc1ccc(C(=O)Nc2ccc(C)cc2)cc1	-	7.31µM	-	?	-	-
CC(C)CCN1C(=O)c2cccc3c(N)ccc(c23)C1=O	23µM	-	?	15µM	-	?
O=C(c1cccc(S(=O)(=O)NCc2ccccc2)c1)N1CCN(c2ccc(F)cc2)CC1	-	.	-	-	.	-
CCn1c(SCC(N)=O)nc2c(c1=O)C1(CCCC1)Cc1ccccc1-2	-	-	-	?	-	-
COc1ccc(CN2CCN(C(=O)c3cccs3)CC2)cc1	?	21µM	-	-	-	-
Cc1ccc2nc(-c3cccc(Br)c3)cc(C(=O)NC3=NCCS3)c2c1	-	-	-	-	-	-
C(=C\c1ccnc2ccccc12)/c1ccc(N2CCOCC2)cc1	.	-	.	.	?	?
Cc1ccc(S(=O)(=O)Nc2ccccc2N2CCOCC2)cc1	?	?	-	?	13µM	-
CCOC(=O)c1c(C)[nH]c(C(=O)COC(=O)c2ccc(O)cc2)c1C	-	?	-	-	-	-
